Measured values: PubChem BioAssay AID743395 (Broad Institute, 2014)
Screen size: about 1,200 compounds; about 480 (40%) were called active. So high a share suggests a set chosen from earlier hits. Not all results are given here. Measured potencies and affinities stand elsewhere. A number with no mark means an inactive call. How the calls were made is not given here.

Experiment: HepG2 cell cytotoxicity, dose response, cytotoxicity control, CellTiter-Glo luminescence, cherry-pick, set 2 (AID 743395);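 further: 0% = neutral control wells and -100% = positive control wells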
Conditions: HepG2 viability, CellTiter-Glo ATP luminescence, 72 h; series mostly up to 26 µM; activity change, negative = cytotoxicity: at the top concentration

Row | Structure (SMILES) | activity change, negative = cytotoxicity
1 | CCOC(=O)c1[nH]c(C)c(/C(O)=C2\C(=O)C(=O)N(CCCN3CCOCC3)C2c2cccs2)c1C (stereo not drawn) | 10.2%
2 | CC(C)CC1Nc2ncnc(N3CCN(c4ccccn4)CC3)c2N(Cc2ccc(Br)cc2)C1=O (stereo not drawn) | -0.413%
3 | COc1ccc(-n2nnnc2C(c2ccccc2)N2CCN(C/C=C/c3ccccc3)CC2)cc1 (stereo not drawn) | -7.14%
4 | O=C(NNC(=O)c1ccncc1)Nc1ccc(Cl)cc1 | 10.9%
5 | CCN1C(=O)[C@H]2[C@@H](c3ccc(-c4ccc(Cl)c(Cl)c4)cc3)N[C@@](C)(C(=O)OC)[C@H]2C1=O | -4.63%
6 | NC(=O)CC(NC(=O)Cc1ccc(Br)cc1)c1ccc(NC2CC3CCC2C3)c([N+](=O)[O-])c1 (stereo not drawn) | -30.8%
7 | CN(C)/C=C1\C=C2C(=O)c3ccccc3N2C1=O | -9.76%
8 | CC(O)CNc1nc(N)[nH]c(=O)c1N=Nc1ccccc1 (stereo not drawn) | 9.61%
9 | CCC(C(=O)OCC(=O)C1(O)CCC2C3CCC4=CC(=O)CCC4(C)C3C(O)CC21C)C(C)C (stereo not drawn) | -8.94%
10 | OC[C@@H]1[C@@H](c2ccccc2)C2(CN(Cc3ccccc3F)C2)N1Cc1ccccc1F | -2.23%
11 | NC(=O)c1cc(Cl)ccc1OCC(=O)NC1CC1 | -6.69%
12 | O=C(c1ccccc1F)N1CC[C@@H]2[C@H](CO)Nc3ccc(Br)cc3[C@@H]21 | -27.6%
13 | COc1ccc(C#Cc2ccc3c(c2)[C@@H]2[C@@H](CCN2C(=O)c2cccc(F)c2)[C@@H](CO)N3)cc1 | -3.32%
14 | O=C(NCc1nnnn1-c1ccc(Cl)cc1)C(=O)c1c[nH]c2ccccc12 | 0.083%
15 | COc1ccc(NC(=O)N[C@@H]2CC[C@@H](CCn3cc(-c4ccc(F)cc4)nn3)O[C@@H]2CO)cc1 | 9.05% [at 23.5 µM]
16 | NNC(=O)c1[nH]c2ccc(Cl)cc2c1-c1ccccc1 | -17.7%
17 | CC1CN(S(=O)(=O)c2cccc(C(=O)Nc3cc(Cl)ccc3N3CCOCC3)c2)CC(C)O1 (stereo not drawn) | -14.3%
18 | O=C(NC(Cc1ccccc1)C(=O)N1CCN(S(=O)(=O)c2ccccc2F)CC1)c1ccccc1 (stereo not drawn) | -13.5%
19 | CC(C)(C)C(=O)OCc1nc(-c2ccc(O)c(O)c2)cs1 | -8.53%
20 | CO[C@@H](CN(C)S(=O)(=O)c1ccc(C)cc1)[C@H](C)CN([C@H](C)CO)S(=O)(=O)c1cccc(Cl)c1 | 7.18%
21 | COc1ccc(CNC(=O)c2cc3c(c(-c4cccc(-c5ccc(C#N)cc5)c4)n2)[C@@H](CCO)N([S@](=O)C(C)(C)C)C3)cc1 | -9.63% [at 23.5 µM]

Row | Structure (SMILES) | activity change, negative = cytotoxicity
22 | COc1cccc(C(=O)c2c[nH]c(C(=O)NCCCN3CCOCC3)c2)c1 | -0.29%
23 | CC(Sc1nc2ccccc2c(=O)n1C)C(=O)Nc1ccc2c(c1)OCCO2 (stereo not drawn) | -2.36%
24 | c1ccc(CCN(Cc2ccccc2)Cc2nc(C3CC3)no2)cc1 | -4.04%
25 | O=C(CCN1CCCCC1)N1CCc2c([nH]c3ccccc23)C1c1cccnc1 (stereo not drawn) | 0.121%
26 | COc1ccc(OC)c(N/C(N)=N/c2nc(C)cc(C)n2)c1 | -5.35%
27 | COc1cc(C(O)CO)ccc1OS(=O)(=O)O (stereo not drawn) | -16.3%
28 | COc1ccc2c(c1OC)OCC2C (stereo not drawn) | -0.236%
29 | Cc1cc(C)nc(N(C#N)Cc2cccc(Cl)c2)n1 | -20.8%
30 | CCOc1ccc(C(=O)NCC(=O)NNC(=O)c2cc(C)oc2C)cc1OCC | 3.23%
31 | Cc1cccc(C(=O)OCC(=O)NC(C)C2CC3CCC2C3)c1O (stereo not drawn) | -11.9%
32 | Cc1ccc(-n2cc(-c3ccccc3)c3c(N4CCOCC4)ncnc32)cc1 | 16.3%
33 | O=C(C(Cc1ccccc1)n1cccc1)N1CCCCC1 (stereo not drawn) | 9.04%
34 | CC(C)(C)C1COc2ccccc2N1C(=O)c1cccc(Cl)c1 (stereo not drawn) | -1.18%
35 | C/C=C/c1ccc2c(c1)O[C@@H](CN(C)C(=O)Nc1cccc(F)c1)[C@H](C)CN([C@H](C)CO)S2(=O)=O | 5.7%
36 | Cc1cc2c(s1)Nc1ccccc1N=C2N1CCN(C)CC1 | -19.3%
37 | CCN[C@H]1CN(CCCOC)S(=O)(=O)c2sc(S(N)(=O)=O)cc21 | 6.26%
38 | O=C(c1ccc2ccccc2c1)N1CCN(Cc2ccccc2)CC1 | -13.3%
39 | Cc1cccc(N2CCN(C(=O)c3c(-c4ccccc4Cl)noc3C)CC2)c1C | -18.3%
40 | NC1(C(=O)O)CC1 | 11.4%
41 | O=c1cnc2ccccc2n1CC1CCCCC1 | -4.42%
42 | Cc1cc(C)c(/C=C2\C(=O)Nc3ccccc32)[nH]1 | -18.6%

Row | Structure (SMILES) | activity change, negative = cytotoxicity
43 | Cc1cccc(N(C)S(=O)(=O)c2ccc(-c3cc(C)no3)s2)c1 | 10.6%
44 | CC(OC(=O)c1cccs1)C(=O)NC1CCCCC1C (stereo not drawn) | -16.4%
45 | Cc1cc(C(=O)N/N=C/c2ccc([N+](=O)[O-])cc2)c2ccccc2n1 | -25.6%
46 | CN(C)c1ccc2c(c1)[C@@H]1C[C@@H](CC(=O)NCc3ccc(Oc4ccccc4)cc3)O[C@H](CO)[C@@H]1O2 | -15.5%
47 | Cc1cc(C(=O)N2CC=C(c3ccccc3)CC2)c2ccccc2n1 | -29.1%
48 | CCN(CC(=O)Nc1cc(Cl)ccc1-n1cncn1)Cc1nc2ccccc2c(=O)[nH]1 | -9.39%
49 | CCN(C(=O)COC(=O)c1cc2c(s1)CCCC2)c1c(N)n(Cc2ccccc2)c(=O)[nH]c1=O | -4.95%
50 | O=S(=O)(Nc1ccc(F)cc1Cl)c1ccc(-c2cnc(C3CC3)o2)cc1 | -20.5%
51 | COc1ccccc1NS(=O)(=O)c1cc(-c2cnc(C3CC3)o2)ccc1C | -17.7%
52 | CC(C)c1cccc(-c2csc(C(O)c3ccco3)n2)c1 (stereo not drawn) | -11.9%
53 | COc1ccc(OC)c(-c2nnc3n2N=C(c2ccc(OC)c(OC)c2)CS3)c1 | -34.3%
54 | Cc1cc(N2CCCC2)c(F)cc1/C=C\[N+](=O)[O-] | -34.7%
55 | NS(=O)(=O)c1ccc2nc(NC(=O)c3ccc4c(c3)OCCO4)sc2c1 | 4.38%
56 | C/C=C/c1ccc([C@@H]2[C@H](CO)N(CC3CC3)[C@H]2CNC(=O)c2ccccc2)cc1 | -25.2% [at 23.5 µM]
57 | CCOc1ccc(S(=O)(=O)N2CCCCC2)cc1NC(=O)c1ccccc1 | 18.5%
58 | COc1ccc(-c2nc(-c3cccc(C)c3)no2)cc1OC | -1.21%
59 | Nc1ccc(S(=O)(=O)Nc2cnc3ccccc3n2)cc1 | -11.6%
60 | COc1ccc(S(=O)(=O)Cc2ccc(C(=O)N3CCN(c4cccc(C)c4)C(C)C3)o2)cc1 (stereo not drawn) | -11.2%
61 | Cc1ccccc1OCC(=O)OCC(=O)NCCc1ccccc1 | 21%
62 | COC(=O)C[C@@H]1CC[C@@H]2[C@H](COc3ccc(NC(=O)c4cc(C)on4)cc3C(=O)N2C)O1 | -12.3%
63 | CC(=O)N1Cc2cc(C(=O)NCC(F)(F)F)nc(-c3cccc(-c4cccnc4)c3)c2[C@@H]1CCO | -7.78%
